{
  "source": "PubChem BioAssay (NCI)",
  "note": "About 83,000 compounds went through this panel and 20% of them were active in at least one assay; those are over-represented in the sample as a whole.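 In brief: 96-well plates, 48 h treatment, single concentration, percent growth endpoint.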 A number with no mark means an inactive call. Activity calls are given as the source filed them.",
  "data": [
    {"tested_on": "HCT-15 colon", "assay": "NCI-60 one-dose screen, 48 h (100 = growth as untreated, 0 = no growth, -100 = all killed)", "details": "10 µM unless noted", "procedure": "Growth inhibition of the HCT-15 human tumor cell line is measured as a screen for anti-cancer activity. Cells are grown in 96 well plates and exposed to the test compound for 48 hours. Compounds are tested at a single concentration, which is 10^-5 M for most compounds. The reported endpoint is percent growth (GI% or GIPRCNT), where numbers from 0 - 100% represent growth inhibition, and numbers from -100% - 0 represent cell death. For example, a value of 40 represents 60% growth inhibition. A value of 0 means no net growth occurred over the course of the experiment. A value of -40 indicates 40% of cells at the beginning of the experiment died by the end of the experiment. A value of -100 means all cells are dead at the end of the experiment.\nNCI-60 Human Tumor Cell Lines Screen was performed using the standard one-dose NCI protocol, which is described in more detail at https://dtp.cancer.gov/discovery_development/nci-60/default.htm.\nCompounds with GIPRCNT values below 10 were considered active. Activity score was based on GIPRCNT using the following formula: […]\nScore is 0 for GIPRCNT values of 100 or above, 50 for GIPRCNT values of 0, and 100 for GIPRCNT values of -100.", "values": [
      {"smiles": "CCOC(=O)c1cc2c(n1Cc1cccc(OC)c1)-c1oncc1CCC2", "growth": "29.3%"},
      {"smiles": "COc1ccc(C2=NN(/C=C3\\SC(=O)NC3=Nc3ccc(F)cc3)C(c3ccc(F)cc3)C2)cc1", "note": "(stereo not given)", "growth": "98.9%"},
      {"smiles": "O=S1(=O)CCN(Cc2ccccc2)CC1", "growth": "92.8%"},
      {"smiles": "Fc1cccc(COc2ccc(Nc3ncnc4onc(-c5ccccc5)c34)cc2)c1", "growth": "20.2%"},
      {"smiles": "Cn1c2c(c(=O)[nH]c1=O)NC1=C(C(=O)c3ccccc31)C1(C=C(O)c3ccccc31)N2", "note": "(stereo not given)", "growth": "96.9%"},
      {"smiles": "CC1CCCCN1CCCNC(=O)c1ccc2c(c1)sc1nc(-c3ccc(F)cc3)cn12", "note": "(stereo not given)", "growth": "104%"},
      {"smiles": "CN1C(=O)N(C)C2(c3ccccc3)n3c(s/c(=C\\c4ccccc4)c3=O)=NNC12c1ccccc1", "note": "(stereo not given)", "growth": "89.5%"},
      {"smiles": "COC(=O)/C(CCC=C(C)C)=C1\\[C@@H](OC(C)=O)C[C@@]2(C)[C@H]1C[C@@H](O)[C@H]1[C@@]3(C)CC[C@H](NCCCNCCCCNCCCN)[C@@H](C)[C@@H]3CC[C@@]12C", "growth": "76.8%"},
      {"smiles": "CCCc1c(C)c2sc(=O)[nH]c2[nH]c1=O", "growth": "103%"},
      {"smiles": "COc1ccc(Nc2cc(C)nc(NCc3ccccc3)n2)cc1", "growth": "26.1%"},
      {"smiles": "O=C(NC1CCCCC1)C(c1cccs1)N(CCc1ccccc1)C(=O)c1ccco1", "note": "(stereo not given)", "growth": "93.4%"},
      {"smiles": "C[C@@H](C(=O)NCCCC#Cc1cnc(Nc2ccc(C#N)cc2)nc1NC1CC1)N(C)C(=O)/C=C/CN(C)C", "growth": "29.9%"},
      {"smiles": "COc1ccc(CN2CCCC(C(=O)c3ccc(C(F)(F)F)cc3)C2)c(O)c1", "note": "(stereo not given)", "growth": "25.7%"},
      {"smiles": "Cc1ccc(NC2=CC(=O)C(=O)c3ccccc32)c(C)c1", "growth": "13.3%"},
      {"smiles": "O=C1CCC(N2C(=O)c3cccc(NCCCCCCOc4ccc(Nc5nccc(Nc6ccccc6)n5)cc4)c3C2=O)C(=O)N1", "note": "(stereo not given)", "growth": "86.7%"},
      {"smiles": "O=C(Nc1ccsc1C(=O)NC1CCCCC1)c1ccc(F)cc1", "growth": "95.6%"},
      {"smiles": "COc1ccccc1C1=C(Br)C(=O)c2nc(C)ccc2C1=O", "growth": "96.7%"},
      {"smiles": "Cc1ccccc1CNC(=O)C1CN(c2ccc(Cl)cc2)N(c2ccc(Cl)cc2)C1=O", "note": "(stereo not given)", "growth": "78.8%"},
      {"smiles": "C1CCN(c2nc(N3CCCCC3)nc(N3CCOCC3)n2)CC1", "growth": "105%"},
      {"smiles": "Cc1ccc(Cn2c(N3CCC(C(=O)NCc4cccs4)CC3)nc3ccccc32)cc1", "growth": "87%"},
      {"smiles": "O=c1oc2ccc(Br)cc2c(=O)n1-c1ccc(F)cc1F", "growth": "13.6%"},
      {"smiles": "COc1cc(/C=C/C(=O)c2ccc(Cl)cc2)cc(CN2CCCCC2)c1O", "growth": "69.8%"},
      {"smiles": "CC(=O)c1ccc(Cc2ccc(C(C)=O)s2)s1", "growth": "99%"},
      {"smiles": "O=C(Cn1cc(COc2ncnc3c2cnn3-c2ccccc2)nn1)Nc1ccccn1", "growth": "101%"},
      {"smiles": "O=C(c1nc2ccccc2[nH]1)C1C(c2ccc([N+](=O)[O-])cc2)C2CC3CCCCC3N2[C@@]12C(=O)Nc1cc(Cl)ccc12", "note": "(stereo not given in full)", "growth": "11%"},
      {"smiles": "COc1ccc(C2Nc3nc(OC)n(C)c(=O)c3N=C3c4ccccc4C(=O)C32)cc1", "note": "(stereo not given)", "growth": "88.3%"},
      {"smiles": "Oc1c(C(Nc2ccccn2)c2cccc(Oc3ccccc3)c2)ccc2cccnc12", "note": "(stereo not given)", "growth": "-57.6% (active)"},
      {"smiles": "COc1cccc(C2=NN3C(C2)c2ccccc2OC3c2ccc(/C=C3\\SC(=O)NC3=O)cc2)c1", "note": "(stereo not given)", "growth": "95.2%"},
      {"smiles": "CN(C)c1ccc(/C=C/c2ccnc3c(O)cccc23)cc1", "growth": "26.7%"},
      {"smiles": "COc1cc([C@@H]2NC(=O)NC(C)=C2C(=O)Nc2nc(-c3ccc(Cl)cc3)cs2)ccc1O", "growth": "100%"},
      {"smiles": "CCN1C(=O)N(CC)C2C1NN=c1s/c(=C3\\C(=O)N(CC(C)(C)C)c4ccccc43)c(=O)n12", "note": "(stereo not given)", "growth": "14.2%"},
      {"smiles": "CCCCNc1nc(NC(C)(C)C)nc(NC(C)(C)C)n1", "growth": "57.6%"},
      {"smiles": "O=C1/C(=C/c2ccc(O)cc2)COc2ccc(O)cc21", "growth": "75.9%"},
      {"smiles": "Clc1ccc(Nc2scc3[n+]2CCC3)cc1", "growth": "93.4%"},
      {"smiles": "COc1cc2c(cc1OC)C(=O)C(CC1CCN(C(=O)Nc3ccc(C)cc3)CC1)C2", "note": "(stereo not given)", "growth": "94.5%"},
      {"smiles": "CCCCC(O)(c1ccc(Cl)cc1)C(CN1CCOCC1)c1ccc(Cl)cc1", "note": "(stereo not given)", "growth": "34.9%"},
      {"smiles": "O=C(/C=C/c1ccc(Cl)cc1)c1ccc(Nc2nc(NCCO)nc(N3CCOCC3)n2)cc1", "growth": "44.8%"},
      {"smiles": "O=Cc1c(OCc2cnnn2CC(=O)Nc2ccc(Br)cc2)ccc2ccccc12", "growth": "80.4%"},
      {"smiles": "CC[C@H](C)[C@@H](C(=O)OC)n1cc(CNC(=O)[C@@H](Cc2ccccc2)NC(=O)OCc2ccccc2)nn1", "growth": "97.5%"},
      {"smiles": "COc1ccc(-c2nocc2-c2cccs2)cc1", "growth": "99.1%"}
    ]}
  ]
}
